Assay results reported in PubChem BioAssay AID2546 (National Center for Advancing Translational Sciences (NCATS), 2010).
Screen size: about 310,000 compounds; about 11,000 (3.5%) were called active. Inconclusive results (about 8%) are left out. The list comes from a sample in which actives are over-represented; it also holds similar structures and randomly drawn compounds. Where a call stands in place of a potency, no number is given. A number with no mark means an inactive call. The call rests on the fitted dose curve; in most records, active means well fitted inhibition curve with a large enough effect; inconclusive means small, poorly fitted or top-dose-only effect, or effect the other way; inactive means flat fitted curve, though single readings scatter.

Assay: VP16 counterscreen qHTS for inhibitors of ROR gamma transcriptional activity;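 further: Gal4-VP16 expression switched on by copper sulfate through the metallothionein promoter; nearly all actives have a fitted effect of over 50% in size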
Settings: Drosophila S2 Gal4-VP16 UAS-luciferase, luminescence, 20 h; series mostly up to 53.6 µM
Potency means the concentration at half of the fitted maximal effect.

Compound	Potency	activity, negative = inhibition
Cc1csc(-c2coc3cc(O[C@@H]4O[C@H](CO)[C@@H](O)[C@@H](O)[C@H]4O)ccc3c2=O)n1	15.8 µM (active)	
Cc1nn(C(C)(C)C)c(OC(=O)CC(C)C)c1S(=O)(=O)c1ccccc1	inactive	
COc1cccc(/C=N/Nc2ncc(C(F)(F)F)cc2Cl)c1O	3.16 µM (active)	
COc1ccccc1CC(=O)NCCc1c[nH]c2ccccc12	inactive	
CCOC(=O)CSc1ccccn1	inactive	
O=C(Nc1nnc(C2CC2)s1)c1ccccn1	4.47 µM (active)	
Cc1ccc(CN2CCNC(=O)C2CC(=O)NCc2csc(C(C)C)n2)cc1 (stereo not drawn)	inactive	
COC(=O)c1ccc(CNC(=O)c2ccc3oc(C(C)C)nc3c2)cc1	inactive	
O=C1N=C(N2CCc3ccccc3C2)S/C1=C\c1ccc(O)cc1	1.58 µM (active)	
Cc1occc1C(=O)Nc1nnc(C2CCCCC2)s1	inactive	
CN(Cc1ccccn1)Cc1nc(-c2ccc(Cl)cc2)no1	inactive	
CCCOc1ccc(CNC(=O)C2CCN(c3nn4c(=O)cc(C)nc4s3)CC2)cc1	inactive	
Cc1cccn2cc(-c3cccc(S(=O)(=O)N4CCCCC4)c3)nc12	inactive	
Cc1cccc(N2CCN(S(=O)(=O)c3ccc(-c4cc(C)no4)s3)CC2C)c1 (stereo not drawn)	inactive	
Cc1ccc(Nc2nc(N)nc(CSc3nnc(C)s3)n2)cc1	inactive	
COc1ccc(CN2CCNC(=O)C2CC(=O)NCc2cn[nH]c2-c2ccccc2)c(F)c1 (stereo not drawn)	inactive	
COCCNC(=O)c1ccc(Cn2c(SCC(=O)NCC3CCCO3)nc3ccc(Br)cc3c2=O)cc1 (stereo not drawn)	inactive	
Cc1csc(=Nc2ccccc2)n1CCO	inactive	
COCCNc1ccc(-c2n[nH]c(=O)c3ccccc23)cc1[N+](=O)[O-]	inactive	
Cc1cc(-c2n[nH]c(=S)n2-c2ccc(C)c(C)c2)no1	inactive	
COc1ccc(N)c(OC)c1	inactive	
O=C(c1cccnc1)N1CCN(S(=O)(=O)c2cccs2)CC1	inactive	
Cc1cccc(N2C(=O)N3[C@H](c4ccc(F)cc4)[C@@H]4C(=O)N(C5CCCCC5)C(=O)[C@@H]4[C@]3(Cc3ccccc3)C2=O)c1	inactive	
Cc1cccc(NC(=S)N2CCC(O)CC2)c1C	inactive	
COc1ccccc1NC(=S)N1CCN(C(c2ccccc2)c2ccccc2)CC1	20 µM (active)	
Cc1ccc(N=Nc2c(C)[nH]n(-c3ccccc3)c2=O)cc1	inactive	

Compound	Potency	activity, negative = inhibition
CC(=O)Nc1ccc(NC(=O)CC2CCCC2)cc1	inactive	
Cc1cc(C)cc(C(=O)OCC(=O)NCCNC(=O)COC(=O)c2cc(C)cc(C)c2)c1	0.0891 µM (active)	
CCOc1ccccc1N=C1NC(=O)CS1	inactive	
Cc1cc(NC(=O)c2cnn3cccnc23)n(-c2ccccc2)n1	inactive	
COc1ccc(NC(=O)CSc2nc(SC)ns2)c(OC)c1	inactive	
CCc1cccc(CC)c1NC(=S)NCc1ccc2[nH]c(C)cc2c1	11.2 µM (active)	
O=C(O)C[C@@H]1NC(=O)[C@H](Cc2ccccc2)NC1=O	inactive	
CCc1ccc(/C=N/NC(=O)c2nnn(-c3nonc3N)c2CN2CCc3ccccc32)cc1	inactive	
CCC(=O)N1CCN(c2ccccc2NC(=O)COc2cccc(C)c2C)CC1	inactive	
COC(=O)CNC(=O)c1cc(-c2ccncc2)nc2ccccc12	inactive	
CCOc1ccccc1N1CN(Cc2ccccc2)CNC1=S	11.2 µM (active)	
CCSc1nnc(-c2cc3c(s2)-c2ccccc2CC3)o1	2.51 µM (active)	
O=C(NC1CC1)C(Cc1ccccc1)NS(=O)(=O)c1ccccc1F (stereo not drawn)	inactive	
COc1ccc(N(C(=O)c2snc(C(N)=O)c2N)C(C(=O)NC2CCCC2)c2ccc(C)o2)c(OC)c1 (stereo not drawn)	inactive	
Cc1ccc(/C=C2\CCn3c2nc2cc(C(=O)O)ccc2c3=O)c(C)c1	inactive	
CCOc1ccccc1N1C(=O)CC(Sc2nccc(C)n2)C1=O (stereo not drawn)	17.8 µM (active)	
COc1cc2c(C(=O)O)c(C)n(C)c2c2ccccc12	inactive	
COc1ccc(NS(=O)(=O)c2ccc(Oc3c(C#N)cccc3C#N)cc2)cc1	3.98 µM (active)	
O=C(c1ccc(S(=O)(=O)N2CCCC2)cc1)N1CCN(c2ccccc2F)CC1	inactive	
CN(C)c1ccc(-c2nnc(-c3cccnc3)o2)cc1	inactive	
CC(=O)c1cccc(NC(=O)C2COc3ccccc3O2)c1 (stereo not drawn)	inactive	
C[C@H]1[C@H]2c3nc4ccccc4n3C[C@H]1ON2C1CCCCC1	inactive	
Cn1cccc1-c1nc2ccccc2n1C		-16.5% [at 10 µM]
CCOc1ccc(NC(=O)c2nc(SCC)ncc2Cl)cc1	inactive	
COc1cccc(NC(=S)NCCCN2CCOCC2)c1	inactive	
Cc1nnnn1/C(=C\c1ccccc1)C(=O)OCC(=O)N1CC2(C)CC1CC(C)(C)C2 (stereo not drawn)	10 µM (active)	

Compound	Potency	activity, negative = inhibition
CCCn1c(C2CCCN2c2nc(-c3ccc(C)cc3)cs2)nc2cc(Cl)c(N3CCCCC3)cc21 (stereo not drawn)	inactive	
O=C(Nc1ccccc1C(=O)NCC1CCCO1)c1ccccc1F (stereo not drawn)	inactive	
Cc1c(C(C)(C)O)[nH]c2ccc(C#N)cc12	inactive	
CC1Sc2ccc(S(=O)(=O)CCC(=O)NCc3ccccc3Cl)cc2NC1=O (stereo not drawn)	inactive	
CC1(C)Cc2cccc(OCC(=O)NCc3ccccc3)c2O1	inactive	
C=CCn1c(=S)[nH]c2scc(-c3ccco3)c2c1=O	7.94 µM (active)	
O=C(Cc1cccs1)Nc1nnc(C2CC2)s1	inactive	
Cc1ccc(-c2cnc(NC(=O)CCC(=O)N(C)Cc3ccccc3)n2C)cc1	4.47 µM (active)	
Cc1ccc(S(=O)(=O)N(CC(O)CN2CCCCC2)c2cccc([N+](=O)[O-])c2)cc1 (stereo not drawn)	inactive	
COc1ccc(CNC(=O)CN(Cc2ccccc2Cl)C(=O)c2csnn2)cc1	inactive	
CCn1c(O)c(N=NC(=O)c2cccc(S(=O)(=O)N3CCCCC3)c2)c2ccccc21	inactive	
CC(=O)Nc1cccc(NC(=O)c2ccc3c(c2)CCN3S(C)(=O)=O)c1	inactive	
O=C(C1CC1)N1N=C(c2ccc(Br)cc2)CC1(O)C(F)(F)F (stereo not drawn)	inactive	
CC(C)(C)Cc1nnc(NC(=O)c2cc(-c3ccccc3)nc3ccccc23)s1	12.6 µM (active)	
COc1cc(S(=O)(=O)Nc2ncn[nH]2)ccc1Cl	inactive	
COc1ccccc1Cc1nc(-c2ccc(C)cc2)no1	inactive	
Cc1ccc(-n2nc3c(=O)n(C(C)C(=O)NCc4ccc5c(c4)OCO5)nc(C)c3c2C)cc1 (stereo not drawn)	inactive	
CCC(C(=O)OC)n1cnc2scc(-c3ccc(C)cc3)c2c1=O (stereo not drawn)	inactive	
O=S(=O)(Nc1cccc(-n2cnnn2)c1)c1cnc(Cl)c(Cl)c1	inactive	
CCn1c(SCC(=O)Nc2ccc(Br)cc2)nc2sc3c(c2c1=O)CCN(C)C3	inactive	
CCN1CCN(C(c2cccnc2)c2cc(Cl)c3cccnc3c2O)CC1 (stereo not drawn)	5.01 µM (active)	
CC(=O)N1CCCc2cc(S(=O)(=O)N3CCCC(C(=O)N4CCN(c5cccc(Cl)c5)CC4)C3)ccc21 (stereo not drawn)	3.98 µM (active)	
COc1cccc(C(C(=O)NC2CCCC2)N(C(=O)c2ccco2)c2cccc(C(C)=O)c2)c1OC (stereo not drawn)	inactive	
COc1cc(SC)ccc1C(=O)N(Cc1ccccc1)c1ccccc1	inactive	
CC1CN/C(=C\C(=O)c2ccc(Br)cc2)C(=O)N1 (stereo not drawn)	11.2 µM (active)	
Fc1ccccc1CNC(=S)Nc1ccc(Cl)cc1	7.08 µM (active)	

Compound	Potency	activity, negative = inhibition
C/C(=C\C(=O)c1ccc(Br)cc1)N1CCCCC1	inactive	
Cc1cc(OCc2cc(C(=O)NCc3cc(C(C)C)no3)no2)cc(C)c1Cl	inactive	
O=C(Nc1ccc2c(c1)nc1n2CCCCC1)c1cc(S(=O)(=O)N2CCOCC2)ccc1Cl	12.6 µM (active)	
O=C(c1cc(COc2ccc(F)cc2F)on1)N1CCOCC1	inactive	
CCOC(=O)N1CCN(S(=O)(=O)c2ccc(Br)cc2)CC1	inactive	
O=c1cc(-c2ccc(O)c(O)c2)oc2cccc(O)c12	12.6 µM (active)	
CCc1ccc(-c2nnn(Cc3nc4ccccc4s3)n2)cc1	10 µM (active)	
CCc1ccc(NC(=O)Cn2nc(C)c([N+](=O)[O-])c2C)cc1	inactive	
O=C(N/N=C/c1ccc([N+](=O)[O-])o1)c1cn(-c2ccccc2)nc1-c1ccc(F)cc1	inactive	
Cc1ccc(NC(=O)Nc2cccnc2)cc1	inactive	
O=C(Nc1cccc(C(F)(F)F)c1)c1cc(Br)cc(Br)c1O	4.47 µM (active)	
NC(=S)N/N=C/c1ccc([N+](=O)[O-])cc1	inactive	
N=c1oc2ccccc2cc1C(=O)NCc1ccccc1	inactive	
COc1nnc(-c2ccc(C)c(S(=O)(=O)N(C)C)c2)c2ccccc12	inactive	
CCOc1ccccc1N1CCN(C(=S)Nc2ccc(S(N)(=O)=O)cc2)CC1	inactive	
CCC(Cc1ccccc1)NS(=O)(=O)c1ccc2c(c1)NC(=O)CS2 (stereo not drawn)	inactive	
CN(c1ccccc1)S(=O)(=O)c1ccc(Cl)c(C(=O)OCC(N)=O)c1	inactive	
c1ccc2c(Nc3ccncc3)nc(-c3ccoc3)nc2c1	inactive	
COc1ccc(NC(=O)CCN2C(=O)/C(=C/c3ccc4c(c3)OCO4)SC2=S)cc1	inactive	
COc1ccc(C(=O)Nc2ccccc2C(=O)N2CCN(c3ccccc3)CC2)cc1	inactive	
CCCNC(=O)COc1coc(CN2CCN(Cc3ccccc3)CC2)cc1=O	inactive	
COc1cc(C(=O)NCC2(c3ccccc3)CCCC2)ccc1OC(C)C	inactive	
Cc1ccc(C)c(-n2c(SCC(=O)O)nc3sc4c(c3c2=O)CCCC4)c1	inactive	
Cc1nn(CC(=O)NCc2ccccn2)c(C)c1[N+](=O)[O-]	inactive	
COC(=O)c1ccc(NC(=O)Nc2ccc(C)cc2)cc1	inactive	
